# An excerpt weighted towards active compounds, which were near 19% of everything screened.
# Marburg entry inh – qHTS for inhibitors of binding or entry into cells for Marburg Virus. Marburg virus pseudotyped entry inhibition, cell reporter. Potency, µM (doses to about 37.8 µM), inactives show at the highest dose activity change, negative = inhibition, actives largely listed as inhibitors. 1.8% of 300,000 active; calls by dose curve; tested in HEK293 cells; note: potency is the fitted concentration of half-maximal effect; % is set by controls: 0 for no effect and ±100 for the full control effect
# Shiga inhibitor – A qHTS for Small Molecule Inhibitors of Shiga Toxin | Vero cells, Shiga toxin protein synthesis inhibition reporter | inhibition, % at 38.7 µM | 9.2% of 290,000 active | AID 2315, 2010; in the data active = inhibition mostly above about 28%, no sharp cut-off; inactive = mostly below about 43%; note: 0% is about no effect
# Pf growth 48h – Primary qHTS for delayed death inhibitors of the malarial parasite plastid, 48 hour incubation | P. falciparum luciferase growth in erythrocytes, 48 h | 5.9% of 310,000 active | AID 504832, 2011 | Potency, µM (doses to about 28.7 µM), without a hit: at the highest dose activity change, negative = inhibition, actives largely listed as inhibitors; note: potency is the fitted concentration of half-maximal effect; % is set by controls: 0 for no effect and ±100 for the full control effect
#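 Growth was read as firefly luciferase luminescence after a 48 h, 37 C, 5% CO2 exposure of compounds to reporter-bearing P. falciparum cultures (0.1% parasitemia, 2% hematocrit final) in Albumax-supplemented RPMI 1640.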
# Pf growth 96h – Primary qHTS for delayed death inhibitors of the malarial parasite plastid, 96 hour incubation; P. falciparum luciferase reporter growth, 96 h; Potency, µM (doses to about 28.7 µM), for inactives: top-dose activity change, negative = inhibition, actives largely listed as inhibitors; 6.9% of 320,000 active; AID 504834, 2011; note: potency is the fitted concentration of half-maximal effect; % is set by controls: 0 for no effect and ±100 for the full control effect
#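 Two parasite generations (96 h, 37 C, 5% CO2) of compound exposure in infected erythrocytes (0.05% parasitemia, 2% hematocrit). Luciferase-reporter P. falciparum; decreased luminescence indicates inhibited growth, aimed at apicoplast-acting delayed death.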
# Lassa entry inh – qHTS for Inhibitors of binding or entry into cells for Lassa Virus; Lassa virus pseudotype entry inhibition, cell reporter; 1.2% of 300,000 active; AID 540256, 2011; Potency, µM (top dose mostly 37.9 µM), for inactives: top-dose activity change, negative = inhibition, usual class: inhibitors; calls by dose curve; tested in HEK293 cells; note: potency is the fitted concentration of half-maximal effect; % is set by controls: 0 for no effect and ±100 for the full control effect; nearly all actives have a fitted effect of over 50% in size
# CHX counter – Cycloheximide Counterscreen for Small Molecule Inhibitors of Shiga Toxin; AID 2314, 2010; 12% of 300,000 active; cell reporter, cycloheximide protein synthesis inhibition counterscreen; max response, %; in the data active = max response mostly above about 13%, no sharp cut-off; inactive = mostly below about 14%; note: read at 38.3 µM for the half of the compounds with a filed dose; 0% is about no effect
# Numbers without * were called inactive; ? = inconclusive; . = no result given; [ ] = dose if it differs, or a comment. Unless noted, calls come from the whole dose curve; as a rule, active = well fitted inhibition curve with a large enough effect; inconclusive = small, poorly fitted or top-dose-only effect, or another doubt; inactive = no such curve, though single readings can be large or run the other way.
SMILES,Marburg entry inh,Shiga inhibitor,Pf growth 48h,Pf growth 96h,Lassa entry inh,CHX counter
COc1ccccc1-c1nnc2sc(COc3ccc(F)cc3)nn12,-19.2%,-7.2,1.47µM*,17.7%,-13.0%,1.1
COc1ccc(C2Nc3ccccc3C(=O)N2Cc2ccco2)cc1COc1ccc(F)cc1 (centres undefined),?,40.4*,2.08µM*,6.57µM*,?,60.2*
CCOC(=O)c1cnn(-c2cc(Oc3ccccc3)ncn2)c1N,-0.4%,-2.9,86.4%,0.0%,0.1%,-1.4
N/C(=N\OC(=O)c1ccc(Br)o1)c1ccccn1,?,60.5*,87.8%,22.3%,?,25.7*
CCOc1ccc(CCNC(=O)c2cnc3sc(N(CC)CC)nn3c2=O)cc1OCC,.,.,.,.,0.7%[46.1 µM],.
Cc1ccccc1NCC(=O)N/N=C/c1c(C)c(C(=O)c2ccc(Cl)cc2)n2ccccc12,?,15.5,13.1µM*,4.65µM*,?,3.0
O=C(CNC(=O)c1ccco1)OCN1C(=O)c2ccccc2C1=O,0.4%,-4.2,-19.8%,-0.3%,0.7%,-1.5
COc1ccccc1NS(=O)(=O)c1cc(NC(=O)C2CC2)ccc1N1CCOCC1,.,18.3,?,11.7µM*,.,1.9
CCCC(=O)n1nc(-c2ccc(C)cc2)nc1NCc1ccco1,?,76.1*,126.4%,19.1%,-14.3%,31.7*
CCOc1ccc(C(=O)NCc2ccncc2)cc1,-21.0%,-5.5,6.5%,4.15µM*,-7.9%,-2.6
N#C/C(=C\c1cc(Cl)c(OCc2ccc(Cl)cc2)c(Cl)c1)C(N)=O,.,52.7*,12.1%,91.6%,.,29.8*
Cc1csc2nc(CSc3nc4ccccc4o3)c(Br)n12,?,78.1*,122.2%,.,?,51.7*
O=C(CC1NCCc2ccccc21)Nc1ccccc1Cl (centres undefined),?,39.2,9.4%,-2.8%,13.3%,26.0*
O=c1c2c3c(sc2n2cnnc2n1Cc1ccccc1)CN(Cc1ccccc1)CC3,-27.7%,14.0,10.4µM*,?,-1.3%,-1.7
CC(=O)N1c2ccc(S(=O)(=O)N3CCC(C(=O)NCCc4ccc(Cl)cc4)CC3)cc2CC1C (centres undefined),?,2.7,?,6.3%,?,-1.3
CCCCC(CC)COC(=O)CCCCC(=O)OCC(CC)CCCC (centres undefined),-0.8%,.,16.0%,63.3%,.,.
O=C(CN1C(=O)c2ccccc2C1=O)NCCc1c[nH]c2ccc(Cl)cc12,12.5%,15.6,-9.1%,?,-0.2%,-3.1
CCN(CC)CCCN1C=C2C(=O)C(C)(OC(=O)CCc3ccccc3)C(=O)C=C2C=C1c1ccc(C#N)cc1 (centres undefined),.,-1.1,?,?,.,-1.9
CC(C)(C)SC(C(=O)N1CCOCC1)c1ccc(Br)cc1 (centres undefined),11.8%[46.1 µM],-7.0,2.0%,-9.2%,-13.7%,-3.1
COc1ccc(NC(=O)c2[nH]c(C)c(C(C)=O)c2C)cc1S(=O)(=O)N1CCOCC1,8.0%,-1.9,3.8%,-0.1%,0.1%,-2.5
CCN(CC)CCCN=C(C)c1c(O)n(C2CCCCC2)c(=O)[nH]c1=O,-8.6%,-12.2,4.2%,6.57µM*,6.2%[14.3 µM],5.1
Cc1[nH]n(C(N)=S)c(=O)c1N=Nc1cccc(C(F)(F)F)c1,15.1%,32.5*,1.31µM*,?,-28.1%,17.0
Cc1ccc(Cl)cc1NC(=O)COC(=O)c1ccccc1O,.,-9.1,-18.4%,12.2%,.,-2.2
CCCC(=NCC(=O)O)C1=C(O)C(C(=O)OC)C(C)(C)CC1=O (centres undefined),8.4%,-11.7,-0.5%,-2.5%,6.5%,-0.8
O=C(NCCN1CCOCC1)Nc1ccc(Cl)cc1,21.4%,21.8,30.9%,4.65µM*,19.0%,13.1*
SMILES,Marburg entry inh,Shiga inhibitor,Pf growth 48h,Pf growth 96h,Lassa entry inh,CHX counter
O=S(=O)(c1ccc(F)c(F)c1)N1CCN(S(=O)(=O)c2cccs2)CC1,?,1.3,120.3%,38.3%,?,-2.8
COc1ccc(S(=O)(=O)Cc2ccc(C(=O)N3CCC(C(N)=O)CC3)o2)cc1,.,3.7,.,-18.0%,.,-1.9
Cc1ccc2c(c1)c1c(c(=O)n(-c3ccccc3)c(=O)n1CC(=O)NCC1CCCO1)n2C (centres undefined),.,-12.7,-7.9%,-31.9%,15.4%[46.1 µM],1.7
CCN1CCN(CC(=O)c2ccc(C)cc2)CC1,.,-5.5,.,-0.1%,.,-2.6
c1ccc(-c2cn3c(n2)CCC3)cc1,?,5.3,.,-7.5%,-1.8%,6.9
CC(C(=O)Nc1ccc2[nH]c(=O)[nH]c2c1)N1CCN(Cc2ccc3c(c2)OCO3)CC1 (centres undefined),.,.,-21.2%,?,.,.
Cc1cc(NS(=O)(=O)c2ccc(NC(=O)/C=C/c3ccco3)cc2)nc(C)n1,0.3%[46.1 µM],14.1,-8.9%,?,-6.5%,-2.6
Clc1cc(CSc2ccccc2)nc(-c2ccccc2)n1,-2.8%,33.2,0.4%,7.7%,-1.1%,21.7*
O=C(COc1ccc(CO)cc1)Nc1ccc(F)cc1,14.3%,26.0,49.0%,10.5%,1.3%,15.9*
CCOC(=O)c1cnn(-c2ncnc3c2oc2ccccc23)c1N,-22.9%,68.4,100.0%,29.9%,9.4%,15.9*
COc1cc(NC(=O)c2ccco2)ccc1NC(=O)c1ccccc1Cl,?,41.4,-20.8%,.,12.6µM*,12.7*
CN(C)c1ncnc2c1ccn2C1OC(CO)C(O)C1O (centres undefined),2.24µM*,.,.,.,3.55µM*,.
CCc1ccc(N2CC(C(=O)NCC(C)(C)N3CCOCC3)CC2=O)cc1 (centres undefined),.,.,1.8%,6.7%,.,.
Nc1ccc2oc(-c3ccccn3)nc2c1,-18.7%[46.1 µM],71.3*,237.4%,9.9%,?,33.9*
CCOC(=O)c1cnn(-c2ccccc2)c1-n1cccc1C(=O)C(=O)Nc1ccccc1C(F)(F)F,?,-15.2,13.1µM*,14.7µM*,-28.8%,0.2
CC(C)(C)OC(=O)N1CCCN(C(=O)Nc2cccc(Cl)c2)CC1,19.8%,10.1,17.2%,35.9%,16.1%,10.0
CCCCc1nc2cc(C(=O)NCc3cc(C)n(C)n3)ccc2o1,.,77.6*,17.1%,1.9%,.,24.6*
COc1ccc(Oc2coc3cc(OC(=O)/C=C/c4ccccc4)ccc3c2=O)cc1,-3.8%,-5.7,18.0%,-7.7%,2.4%,-2.7
Cc1nnc2sc(SCC(=O)N3CCC(C)CC3)nn2c1=O,3.5%[46.1 µM],-12.7,?,3.7µM*,26.2%[46.1 µM],0.5
Cc1cc(C)c([N+](=O)[O-])cc1NC(=O)CCSc1ccccc1Cl,-24.2%,13.9,?,?,-10.1%,-0.9
CN(Cc1nccn1C)C(=O)CC1C(=O)NCCN1Cc1ccc(F)cc1Cl (centres undefined),2.0%,-7.0,26.6%,0.0%,4.2%,-0.8
COc1cc(C2=NOC(C(=O)NCc3ccco3)C2)cc(OC)c1OC (centres undefined),-12.7%,7.6,-25.9%,0.3%,?,-1.5
Nc1nnc(SCC(=O)N2CCCCC2)s1,.,-9.8,9.7%,89.1%,.,-0.4
